Assay results published in PubChem BioAssay.
Active and inactive are the calls of the source. Unless noted, no rule for the calls is given here.

Key:
[1] = test system: Wnt5a (protein binding on small-molecule microarray); assay: small molecules binding Wnt5a protein – biophysical, small-molecule microarray, 635/667 nm fluorescence, primary screen (AID 1142); conditions: 635 nm fluorescence, higher = more signal;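 also: fluorescence read at 667 nm with signal to noise per printed feature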
[2] = ATP-based viability of Huh7 replicon cells – cell-based, CellTiter-Glo luminescence, basal, 48 h, cytotoxicity control for HCV replication inhibitor project, primary screen (AID 1143); conditions: higher = more signal, called active from +8 up or from −8 down;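 also: Huh7 hepatoma cells carrying a hepatitis C replication reporter with no stimulus; test concentration not given here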
[3] = Pseudomonas biofilm growth suppression – PAO1 strain, BacTiter-Glo luminescence, LB-PBS, primary screen (AID 1144); conditions: P. aeruginosa PAO1 biofilm, 12 h, higher = more signal
[4] = basal CRE-LacZ reporter activity in PC12 – cell-based, unstimulated, primary screen (AID 1145); conditions: no forskolin, luminescence, 4.5 h, higher = more signal, called active from +8 up or from −8 down
[5] = forskolin-driven CRE-LacZ activity in PC12 – cell-based, CRE-LacZ reporter, forskolin-stimulated, primary screen (AID 1146); conditions: luminescence, 4.5 h, higher = more signal, called active from +8 up or from −8 down;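 also: PC12 cells with 6xCRE LacZ reporter stimulated by forskolin 10 µM; beta-galactosidase reporter signal reflecting CREB driven transcription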
[6] = target: Streptavidin (Streptomyces avidinii) (UniProt P22629); assay: compounds binding control protein streptavidin – biophysical, small-molecule microarray, 635/667 nm fluorescence, artefact control for SMM compound annotation, primary screen (AID 1147); conditions: higher = more signal;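 also: signal reflects streptavidin binding to arrayed compounds as a control protein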
Streptavidin (Streptomyces avidinii), sequence (P22629 whole entry, looked up): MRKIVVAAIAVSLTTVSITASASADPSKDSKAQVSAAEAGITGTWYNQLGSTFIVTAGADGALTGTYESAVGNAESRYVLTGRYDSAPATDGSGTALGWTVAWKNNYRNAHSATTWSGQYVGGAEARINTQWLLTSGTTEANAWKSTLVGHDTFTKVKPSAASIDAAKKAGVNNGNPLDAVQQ

[7] = probe aInhba binding on compound microarray – biochemical, small-molecule microarray, 635/667 nm fluorescence, primary screen (AID 1148); conditions: higher = more signal;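 also: score merges 667nm spot fluorescence with signal-to-noise for antibody binding to printed compounds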
Torsin-1A (Homo sapiens) [8] = target: Torsin-1A (Homo sapiens) (UniProt O14656); assay: TOR1A wild-type binding on microarray – cell lysate, small-molecule microarray, lysate, 635/667 nm, primary screen (AID 1149); conditions: COS7 hTOR1A-WT lysate, 635 nm fluorescence, higher = more signal
Torsin-1A (Homo sapiens), sequence (O14656 whole entry, looked up): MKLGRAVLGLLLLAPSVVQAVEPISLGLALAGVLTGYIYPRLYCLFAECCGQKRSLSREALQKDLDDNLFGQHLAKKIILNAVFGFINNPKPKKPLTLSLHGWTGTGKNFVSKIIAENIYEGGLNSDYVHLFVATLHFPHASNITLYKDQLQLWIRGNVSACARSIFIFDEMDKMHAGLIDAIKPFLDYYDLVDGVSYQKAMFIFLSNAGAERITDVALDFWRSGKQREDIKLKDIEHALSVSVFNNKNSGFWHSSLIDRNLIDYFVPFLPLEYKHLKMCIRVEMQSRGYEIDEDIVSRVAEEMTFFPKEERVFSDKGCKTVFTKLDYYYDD

Torsin-1A (Homo sapiens) [9] = target: Torsin-1A (Homo sapiens) (UniProt O14656); assay: torsin A mutant lysate binding on microarrays – cell lysate, small-molecule microarray, COS7 lysate, 635/667 nm fluorescence, primary screen (AID 1150); conditions: COS7 hTOR1A mutant lysate, 635 nm fluorescence, higher = more signal;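 also: score pools 667 nm emission and signal to noise measuring lysate protein binding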
[10] = test system: Sonic hedgehog protein (Shh); assay: Sonic hedgehog microarray binding compounds – biochemical, small-molecule microarray, 635/667 nm fluorescence, primary screen (AID 1151); conditions: 635 nm fluorescence, higher = more signal;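 also: Shh protein binding to compounds spotted on small-molecule microarray slides; score combines spot fluorescence intensity with signal-to-noise across triplicate slides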
[11] = optical density shifts of acrAB sulA E. coli – strain DRC41, OD650, 48 h, E. coli filamentation inducer project, primary screen (AID 1152); conditions: higher = more signal, called active from +8 up or from −8 down;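 also: E. coli MC1000 strain DRC41 lacking acrAB efflux pump and sulA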
[12] = probe aLefty1 binding on compound microarray – biochemical, small-molecule microarray, 635/667 nm fluorescence, primary screen (AID 1153); conditions: higher = more signal;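 also: score merges spot fluorescence with signal-to-noise ratio from the scanned slide images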
[13] = plasmodial surface anion channel blockers, osmotic lysis – cell-based, P. falciparum Indochina, OD700, 1 h, primary screen (AID 1154); conditions: P. falciparum Indochina infected RBC osmotic lysis, higher = more signal, called active from +8 up or from −8 down
[14] = plasmodial surface anion channel blockers, osmotic lysis – cell-based, P. falciparum Indochina, OD700, 2 h, primary screen (AID 1155);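 also: lysis reports solute entry through the parasite surface anion channel PSAC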; conditions: P. falciparum Indochina infected erythrocytes, higher = more signal, called active from +8 up or from −8 down
[15] = changes in parasitized red cell lysis, either direction – P. falciparum Indochina, OD700, 3 h, PSAC antagonist project, primary screen (AID 1156); conditions: P. falciparum-infected erythrocytes, osmotic lysis, higher = more signal, called active from +8 up or from −8 down
[16] = plasmodial surface anion channel blockers, osmotic lysis – cell-based, P. falciparum Indochina, OD700, 18 h, primary screen (AID 1157); conditions: P. falciparum Indochina infected erythrocytes, osmotic lysis OD700, 18 h; higher = more signal, called active from +8 up or from −8 down
[17] = S6 kinase pathway phospho-S6 level changes – cell-based, A549, cytoblot, luminescence, serum-stimulated, primary screen (AID 1158); conditions: 5 h, higher = more signal;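 also: serum-stimulated A549 lung adenocarcinoma cells; signal is phosphorylated S6 detected by cytoblot immunostaining with HRP secondary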
[18] = target: NADPH oxidase 2 (Homo sapiens) (UniProt P04839); assay: compounds shifting NOX2 Amplex Red fluorescence – cell-based, HEK293-NOX2, PMA-stimulated, NOX inhibitor project, primary screen (AID 1159); conditions: 45 min, higher = more signal, called active from +8 up or from −8 down; also: test concentration not given here
NADPH oxidase 2 (Homo sapiens), sequence (P04839 whole entry, looked up): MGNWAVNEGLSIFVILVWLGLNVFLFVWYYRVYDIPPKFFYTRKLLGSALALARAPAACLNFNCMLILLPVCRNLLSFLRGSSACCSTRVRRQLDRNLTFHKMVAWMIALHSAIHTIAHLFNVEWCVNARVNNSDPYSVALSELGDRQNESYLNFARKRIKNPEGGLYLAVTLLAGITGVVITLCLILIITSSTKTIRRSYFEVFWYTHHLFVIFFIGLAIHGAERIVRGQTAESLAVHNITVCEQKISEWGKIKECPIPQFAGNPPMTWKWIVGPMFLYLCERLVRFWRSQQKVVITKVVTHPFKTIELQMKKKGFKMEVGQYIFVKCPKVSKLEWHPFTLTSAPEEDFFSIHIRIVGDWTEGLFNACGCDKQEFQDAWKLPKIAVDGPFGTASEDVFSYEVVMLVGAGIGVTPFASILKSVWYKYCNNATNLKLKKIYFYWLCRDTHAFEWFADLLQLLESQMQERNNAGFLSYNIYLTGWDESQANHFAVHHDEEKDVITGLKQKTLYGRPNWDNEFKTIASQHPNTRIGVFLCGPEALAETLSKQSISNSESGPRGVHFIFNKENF

[19] = target: NADPH oxidase 4 (Homo sapiens) (UniProt Q9NPH5); assay: compounds shifting NOX4 Amplex Red fluorescence – cell-based, HEK293-NOX4, tetracycline-induced, NOX inhibitor project, primary screen (AID 1160); conditions: HEK293-NOX4, Amplex Red H2O2 fluorescence, 45 min; higher = more signal, called active from +8 up or from −8 down
NADPH oxidase 4 (Homo sapiens), sequence (Q9NPH5 whole entry, looked up): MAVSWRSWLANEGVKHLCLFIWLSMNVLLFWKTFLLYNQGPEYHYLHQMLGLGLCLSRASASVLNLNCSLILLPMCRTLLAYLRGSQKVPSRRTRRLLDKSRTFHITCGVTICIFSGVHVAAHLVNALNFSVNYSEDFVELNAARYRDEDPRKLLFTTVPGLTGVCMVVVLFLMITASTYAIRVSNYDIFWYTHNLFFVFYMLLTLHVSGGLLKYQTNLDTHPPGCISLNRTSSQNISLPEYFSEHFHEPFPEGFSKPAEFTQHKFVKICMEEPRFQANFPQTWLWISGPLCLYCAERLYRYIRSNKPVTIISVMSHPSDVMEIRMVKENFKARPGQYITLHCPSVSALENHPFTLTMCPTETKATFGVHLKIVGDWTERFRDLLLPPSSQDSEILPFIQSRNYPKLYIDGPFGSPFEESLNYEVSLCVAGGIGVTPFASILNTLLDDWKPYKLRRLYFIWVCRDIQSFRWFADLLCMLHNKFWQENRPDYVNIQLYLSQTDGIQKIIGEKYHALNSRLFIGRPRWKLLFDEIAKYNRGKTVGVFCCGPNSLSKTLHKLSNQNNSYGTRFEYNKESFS

[20] = target: NADPH oxidase 5 (Homo sapiens) (UniProt Q96PH1); assay: compounds shifting NOX5 Amplex Red fluorescence – cell-based, HEK293-NOX5, NOX inhibitor project, primary screen (AID 1161); conditions: HEK293-NOX5, ionomycin, 45 min, higher = more signal
NADPH oxidase 5 (Homo sapiens), sequence (Q96PH1 whole entry, looked up): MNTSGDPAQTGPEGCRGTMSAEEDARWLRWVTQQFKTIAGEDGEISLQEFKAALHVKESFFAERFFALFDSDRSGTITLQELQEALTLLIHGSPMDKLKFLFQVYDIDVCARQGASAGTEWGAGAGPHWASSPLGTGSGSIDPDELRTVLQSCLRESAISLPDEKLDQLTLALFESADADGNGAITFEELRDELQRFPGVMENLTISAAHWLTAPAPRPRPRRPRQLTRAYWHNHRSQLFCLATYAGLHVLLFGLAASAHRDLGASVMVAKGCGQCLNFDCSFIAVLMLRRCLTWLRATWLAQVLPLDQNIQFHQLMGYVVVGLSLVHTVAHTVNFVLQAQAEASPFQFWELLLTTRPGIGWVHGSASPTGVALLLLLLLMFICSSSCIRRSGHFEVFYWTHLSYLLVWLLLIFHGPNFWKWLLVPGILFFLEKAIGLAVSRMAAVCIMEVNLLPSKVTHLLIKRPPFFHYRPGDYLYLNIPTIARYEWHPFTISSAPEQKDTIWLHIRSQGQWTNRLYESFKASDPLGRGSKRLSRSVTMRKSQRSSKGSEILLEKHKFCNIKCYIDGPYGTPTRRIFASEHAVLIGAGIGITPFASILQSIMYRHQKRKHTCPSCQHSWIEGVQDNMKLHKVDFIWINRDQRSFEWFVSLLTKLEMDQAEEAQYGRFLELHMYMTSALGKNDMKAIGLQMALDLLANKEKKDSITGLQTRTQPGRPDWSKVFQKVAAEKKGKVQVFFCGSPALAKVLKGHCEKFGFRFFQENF

SMILES	composite z-score [1]	z-score [2]	z-score [3]	z-score [4]	z-score [5]	composite z-score [6]	composite z-score [7]	composite z-score (Torsin-1A (Homo sapiens) [8])	composite z-score (Torsin-1A (Homo sapiens) [9])	composite z-score [10]	z-score [11]	composite z-score [12]	z-score [13]	z-score [14]	z-score [15]	z-score [16]	z-score [17]	z-score [18]	z-score [19]	z-score [20]
CCN(CC)c1ccc(N2CC=CC34O[C@@H]5C=CCOC(=O)[C@@H]5[C@H]3C(=O)N(CCCCCO)[C@@H]4C2=O)cc1 (stereo not given in full)	-0.253	-0.286 (inactive)	0.555 (inactive)	1.57 (inactive)	-0.0409 (inactive)	-0.93	-0.186	1.03	1.06	0.146	0.825 (inactive)	0.271	1.29 (inactive)	0.172 (inactive)	1.36 (inactive)	0.113 (inactive)	-0.491	0.766 (inactive)	0.449 (inactive)	1.67
COc1ccc(C#Cc2ccc3c(c2)[C@]2(C(=O)N3)[C@H](C(=O)N3CCc4cc(OC)c(OC)cc4C3)[C@H]3C(=O)O[C@H](c4ccccc4)[C@H](c4ccccc4)N3[C@@H]2c2ccc(OCCO)cc2)cc1	0.665	-0.763 (inactive)	-0.745 (inactive)	-0.258 (inactive)	-0.166 (inactive)	1	0.136	0.947	0.488	1.88	1.82 (inactive)	0.423	5.73 (inactive)	2.37 (inactive)	0.279 (inactive)	1.42 (inactive)	0.0867	0.0908 (inactive)	0.246 (inactive)	0.115
CCOC(=O)C=Cc1cccc(OC)c1O	-0.811	-4.11 (inactive)	1.91 (inactive)	0.182 (inactive)	-0.791 (inactive)	-0.432	-0.13	-0.146	0.141	-0.8	-0.572 (inactive)	-0.184	21.2 (active)	2.21 (inactive)	0.957 (inactive)	-1.28 (inactive)	1.73	-5.37 (inactive)	-5.92 (inactive)	-6.34
Oc1ccc2cc[n+](Cc3cccc(OC(F)(F)F)c3)cc2c1	0.112	0.202 (inactive)	-0.452 (inactive)	-0.0243 (inactive)	-0.668 (inactive)	0.1	-0.255	0.0193	-0.527	1.89	0.444 (inactive)	-0.606	0.0313 (inactive)	-0.0655 (inactive)	0.621 (inactive)	-0.236 (inactive)	-0.522	-1.93 (inactive)	-0.554 (inactive)	-0.3
COCCOC(=O)N1C(=O)[C@@]2(c3cc(C#CC4(O)CCCCCC4)ccc31)[C@H](c1ccc(O)cc1)N1[C@H](c3ccccc3)[C@H](c3ccccc3)OC(=O)[C@H]1[C@@H]2C(=O)N1CCc2cc(OC)c(OC)cc2C1	-0.445	-2.45 (inactive)	-1.73 (inactive)	-1.7 (inactive)	-0.805 (inactive)	-1.33	-0.176	-0.576	-0.0551	-0.649	1.23 (inactive)	-0.0099	-0.0535 (inactive)	0.49 (inactive)	0.44 (inactive)	0.286 (inactive)	0.0108	-0.0758 (inactive)	0.139 (inactive)	0.979
C=C(/C(=C/C[C@@H](OC(C)=O)c1ccc(CO)o1)c1cnc2ccccc2c1)C(C)C	1.3	-0.136 (inactive)	-0.171 (inactive)	0.159 (inactive)	-0.731 (inactive)	0.17	-0.0448	2.14	0.619	2.04	0.727 (inactive)	-0.147	4.83 (inactive)	1.28 (inactive)	1.74 (inactive)	0.332 (inactive)	1.04	0.334 (inactive)	-1.99 (inactive)	-0.957
CCN(CC)c1ccc(N2CC=CC34O[C@@H]5/C=C\CCC(C)OC(=O)C5[C@H]3C(=O)N(CCCCCCO)[C@@H]4C2=O)cc1 (stereo not given in full)	-0.449	-0.406 (inactive)	0.398 (inactive)	0.886 (inactive)	0.57 (inactive)	-0.629	-0.359	0.84	0.0844	-0.166	0.699 (inactive)	-0.464	-0.37 (inactive)	0.0486 (inactive)	-0.383 (inactive)	0.33 (inactive)	1.35	-0.315 (inactive)	-0.0195 (inactive)	0.813
COCCOC(=O)N1C(=O)[C@@]2(c3cc(C#CCC(C(=O)OC)C(=O)OC)ccc31)[C@H](c1ccc(OCCO)cc1)N1[C@H](c3ccccc3)[C@H](c3ccccc3)OC(=O)[C@H]1[C@@H]2C(=O)NC[C@H](O)c1ccccc1	0.354	-1.84 (inactive)	-1.29 (inactive)	-1.56 (inactive)	-0.526 (inactive)	0.521	0.281	1.72	1.18	2.14	0.588 (inactive)	-0.0533	3.79 (inactive)	1.54 (inactive)	1.69 (inactive)	1.17 (inactive)	0.22	1.53 (inactive)	1.26 (inactive)	1.17
COC(=O)[C@@]1(Cc2ccc(F)cc2)[C@H]2c3cc(C(=O)N4CCCC4)n(CCc4ccc(OC)c(Br)c4)c3C[C@H]2CN1C(=O)c1ccccc1	0.375	-3.82 (inactive)	0.839 (inactive)	0.0109 (inactive)	-1.14 (inactive)	2.46	0.431	0.17	0.858	-0.328	-0.71 (inactive)	1.2	7.48 (inactive)	1.5 (inactive)	0.248 (inactive)	1.33 (inactive)	0.0028	0.0756 (inactive)	0.742 (inactive)	0.98
